Mot1-301 SUMO: blocks SUMOylation pathway, rescuing yeast Mot1-301 growth | S. cerevisiae Mot1-301 growth rescue, ATP luminescence, 38.5C; percent above DMSO median, 100 means doubled | AID 2716 | growth rescue, % at 18.8 µM | 1% of 320,000 active;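 active means every valid replicate shows activation above 250% relative to neutral control wells; inactive means the rest, any valid replicate at or below 250%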;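 further: OY570 slx delta 5 strain wells were the positive control but not used for scaling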
tim23-1 inh: growth inhibitors of tim23-1 mutant yeast; S. cerevisiae tim23-1 growth, BacTiter-Glo luminescence, 24 h; inhibition, % at 20 µM; 1.3% of 330,000 active;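 active means growth inhibition of the mutant yeast at or above 50%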;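 further: temperature-sensitive mutant grown at 25 °C; plate controls were DMSO-treated mutant yeast for no effect and medium wells lacking yeast for full effect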
TIM10 inh: TIM10 yeast growth inhibition | S. cerevisiae TIM10 strain growth, BacTiter-Glo luminescence, 24 h | inhibition, % at 10 µM | 1.4% of 330,000 active;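 active means inhibition of 40% or more at the single tested concentration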;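 further: wild-type TIM10 isogenic control strain grown at permissive 25 °C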
PfHsp90 set2: reduces growth (ATP signal) of yeast expressing P. falciparum Hsp90; 0.32% of 310,000 active; inhibition, % at 9.4 µM; AID 504621; S. cerevisiae expressing PfHsp90, BacTiter-Glo ATP, 48 h; yeast lacking PDR1 and PDR3 efflux regulators;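 active means every replicate shows inhibition above about 80%, whatever the replicate mean, limit read from the data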;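 further: 0% = DMSO neutral controls and 100% = 20 µM radicicol positive controls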
tim10-1 inh: growth inhibitors of tim10-1 mutant yeast; S. cerevisiae tim10-1 ts strain growth, BacTiter-Glo, 24 h; AID 463190; inhibition, % at 20 µM; 2.2% of 330,000 active;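 active means inhibition of at least 40%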;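 further: mutant grown at 25 °C; 0% = DMSO wells with yeast and 100% = wells holding no yeast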
tim23-1 confirm: confirmation of tim23-1 mutant yeast growth inhibitors | inhibition, % at 20 µM | 83% of 4,400 active | shares compounds with tim23-1 inh | S. cerevisiae tim23-1 growth, BacTiter-Glo luminescence, 24 h;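 active means inhibition above about 39% in either of two replicate wells at 20 µM, limit read from the data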;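 further: temperature-sensitive tim23-1 mutant grown at 25 °C; 0% = DMSO wells with yeast and 100% = medium wells without yeast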
The depositor's hits bear a star; . = no result given. Most compounds without a hit are left out; they make up all but 4.4% or so of the library.

SMILES	Mot1-301 SUMO	tim23-1 inh	TIM10 inh	PfHsp90 set2	tim10-1 inh	tim23-1 confirm
N#CCCCSc1nnc(CSc2nc3ccccc3s2)n1-c1ccccc1	-16	17	20	3	29	.
O=C(c1ccccc1Br)N1CCc2c([nH]c3ccccc23)C1	-45	61*	17	37	14	36
CCOC(=O)C1CCN(S(=O)(=O)c2ccc3c(c2)CC(C)N3C(=O)C2CCC2)CC1 (stereo unspecified)	-23	51*	38	10	27	43*
CC(C)c1nc(SCc2ccccn2)c2c(=O)n(C)c(=O)n(C)c2n1	0	50*	8	-14	15	48*
CCc1nn2c(=O)cc(CSCC(=O)Nc3ccccc3Cl)nc2s1	.	18	5	7	18	.
Cc1cc(C)cc(C(=O)NCc2ccc3c(c2)OCO3)c1	12	26	7	-10	8	.
CN=C1S/C(=C\c2cccc(Cl)c2Cl)C(=O)N1C	-2	50*	27	.	34	60*
COc1ccc(N=C2S/C(=C\c3ccc(Cl)c([N+](=O)[O-])c3)C(=O)N2CCN(C)C)cc1	60	60*	35	-15	40	-27
COc1ccc(C(=O)OCC(=O)N2CCCCCC2)cc1S(=O)(=O)N1CCOCC1	2	5	3	6	2	.
O=c1c2ccc([N+](=O)[O-])cc2ncn1CCOc1ccc(Cl)cc1	-16	62*	39	45	7	65*
Cc1ccc(OCc2cc(C(=O)NC3CCCCC3)no2)cn1	.	51*	22	-5	36	57*
c1ccc2c(c1)nnn1c3ccccc3nc21	-19	19	-1	.	38	.
COc1ccc(/C=C/C(=O)NC(=S)Nc2ccc(S(=O)(=O)N=C(N)N)cc2)cc1OC	2	-20	-24	-5	-48	.
N#Cc1c(-c2ccccc2)cc(-c2ccc(O)cc2)nc1N	5	54*	-5	-36	9	57*
COc1cc(NC(=O)c2cc3sccc3n2C)cc(OC)c1	-23	53*	31	.	32	43*
O=C(NC(=S)NCc1ccc(Cl)cc1Cl)c1ccco1	.	42	7	-10	16	.
CCCn1nc(NC(=O)C2CCCO2)c2cc3cccc(C)c3nc21 (stereo unspecified)	-11	52*	35	2	32	43*
COc1cc(SC)ccc1C(=O)Nc1ccc2c(c1)OCCO2	33	51*	-3	-24	27	45*
Cc1ccc(NC(=O)/C(C#N)=C(\N)C(Cl)(Cl)Cl)nc1	13	71*	40	-1	17	71*
COc1cccc(-c2ccc3ncnc(NCc4cccs4)c3c2)c1	16	52*	29	2	29	43*
COc1ccccc1NC(=O)c1nc(S(=O)(=O)Cc2ccccc2)ncc1Cl	-1	53*	36	21	28	48*
CC(C)C(=O)Nc1cc(C(F)(F)F)ccc1N1CCOCC1	-4	7	4	-12	-5	.
CC12CCC(C(=O)N(CC(O)CN3CCN(Cc4ccccc4)CC3)C1=O)C2(C)C (stereo unspecified)	-7	2	8	.	-11	.
CC1CCN(Cc2nnc(-c3cccc(Br)c3)o2)CC1	-1	20	4	35	22	.
CCOc1ccc(-c2nc3c(s2)CCc2onc(-c4ccc(OC)cc4)c2-3)cc1	4	-7	0	-8	4	.
SMILES	Mot1-301 SUMO	tim23-1 inh	TIM10 inh	PfHsp90 set2	tim10-1 inh	tim23-1 confirm
Cc1nc(-c2ccc(NC(=O)C3CC3)cc2)cs1	41	54*	18	23	-7	40*
Cc1occc1C(=O)N/N=C/C(Br)=C\c1ccccc1	-30	63*	30	7	14	67*
COc1ccc(Cl)cc1NC(=O)CN(C)C(=O)C1CCN(C(=O)Nc2ccccc2)CC1	83	7	-4	-10	5	.
CCOC(=O)Nc1nc(-c2ccccc2)c(C(=O)c2ccc(Cl)cc2)s1	-8	53*	34	-18	34	59*
Cc1ccc(NC(=O)COC(=O)/C=C/c2cccs2)cc1	3	9	-9	10	-1	.
COc1ccccc1NC(=O)c1cccc(N2C(=O)C3C4C=CC(C4)C3C2=O)c1 (stereo unspecified)	-3	28	5	-1	9	.
Cc1nc2c(n1C1CCCCC1)C(=O)c1ccccc1C2=O	295	51*	25	-58	34	40*
O=C1C=C(c2cccc(Cl)c2O)C[C@@H](c2ccc(Cl)cc2)C1	10	57*	3	-3	16	40*
Cn1nnnc1Sc1ncnc2scc(-c3ccc(Br)cc3)c12	140	68*	21	.	20	59*
CCCCN1Cc2ccccc2Oc2cc(Br)ccc2S1(=O)=O	.	51*	-8	-15	22	23
CC(C)[C@H]1C(=O)Nc2ccccc2N1C(=O)N[C@@H](Cc1ccccc1)C(=O)N[C@@H](Cc1ccccc1)C(=O)O	-8	11	2	6	8	.
CCOC(=O)c1ccccc1OC(=O)CS(=O)c1ccccc1[N+](=O)[O-] (stereo unspecified)	-1	36	5	-5	28	.
Cc1ccc(S(=O)(=O)NCC(=O)OCCOc2cccc(Cl)c2)cc1	-3	51*	15	-18	37	44*
COc1ccc2c(c1)C(c1ccc([N+](=O)[O-])cc1)=NNC(c1ccco1)=N2	15	53*	33	8	39	37*
Nc1c(N(Cc2ccco2)C(=O)c2ccc(Br)cc2)c(=O)[nH]c(=O)n1Cc1ccccc1	.	59*	17	16	6	72*
COc1ccc(CCNC(=O)CSc2nnc3ccc(-c4ccccn4)nn23)cc1OC	23	3	-1	-23	7	.
Cc1ccc(C(C(=O)NCCc2ccccc2)N(C(=O)c2csnn2)C2CC2)cc1 (stereo unspecified)	5	18	10	-6	37	.
COCCNC(=O)c1ccc(C(=O)NCCOC)s1	1	14	-21	24	35	.
COc1cc(/C=C(\C#N)C(=O)N2CCc3ccccc32)ccc1O	241	55*	13	3	30	60*
COc1ccc(C2CC(c3ccccc3)=NN2C(=S)Nc2ccccc2)cc1 (stereo unspecified)	.	19	29	16	26	.
CC1/C(=N/O)CC(c2ccccc2)NC1c1ccccc1 (stereo unspecified)	-12	-23	-15	-5	7	.
O=C(COc1ccccc1O)NCCN1CCOCC1	455	4	-12	-24	4	.
C#CCOCCOCCOCCNc1nc(N2CCN(C(=O)CCCCCCCCCCNC(=O)[C@H](CCCCN)n3cc(CCO)nn3)CC2)nc(N2CCN(C(=O)CCCCCCCCCCNC(=O)[C@H](CCCCN)n3cc(C[C@@H](C)CC)nn3)CC2)n1	-26	57*	13	.	28	56*
